Measured values: the supplement of paper PMC10681739

target: T1, ETS1 (UniProt P14921); test: TF binding intensity (PBM fluorescence), negative control probe (arbitrary fluorescence units); higher = stronger binding
T1 sequence: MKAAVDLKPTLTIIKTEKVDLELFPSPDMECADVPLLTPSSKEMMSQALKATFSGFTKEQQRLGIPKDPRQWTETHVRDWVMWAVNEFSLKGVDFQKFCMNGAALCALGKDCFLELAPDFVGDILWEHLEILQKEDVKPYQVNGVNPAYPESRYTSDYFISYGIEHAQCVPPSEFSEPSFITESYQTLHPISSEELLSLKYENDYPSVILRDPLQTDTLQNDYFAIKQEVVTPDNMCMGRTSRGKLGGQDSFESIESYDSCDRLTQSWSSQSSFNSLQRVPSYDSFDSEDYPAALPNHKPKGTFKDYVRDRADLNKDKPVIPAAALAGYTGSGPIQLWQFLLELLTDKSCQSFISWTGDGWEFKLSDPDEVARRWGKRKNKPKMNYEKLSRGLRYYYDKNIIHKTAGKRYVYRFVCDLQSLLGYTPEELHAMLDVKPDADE
Description: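 gcPBM negative-control 36-bp genomic probes lacking TF binding sites. Each was incubated with recombinant human ETS1 or RUNX1 alone and detected by antibody fluorescence. Values are medians over replicate spots (4 spots for the ETS1-RUNX1 arrays, 3 for the ETS1-ETS1 array). The probes sit in constant array flanks that are not printed.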

Sequence	TF binding intensity
TCACTCTCTGGACAGGGCCCTCTGAGCAAGCAACCA (protein concentration 10 nM)	109
TGGAATCTCATCCAAGCTGGATTTTGCGATCTTTGA (protein concentration 10 nM)	104
AATGAATCTGCATGAATAAAAGGGTCAACACAGCAG (protein concentration 10 nM)	147
AGAAAGGCATGTCTCCAGGCTCTAAAGAGGCAAAGG (protein concentration 10 nM)	117
AGTCTAGTTTTGCTCTTTAAAATCACCATCTGTATC (protein concentration 10 nM)	138
AGAGCCACAGTGTGGCTTGGCTGGTAAATTATTTGT (protein concentration 10 nM)	109
AGAGAATCTGATTGGTTGTTGACCTTTGGGACAAGT (protein concentration 10 nM)	105
TTGTGTTCTTATCAAATTATTAAGATTTTAGGTGAG (protein concentration 10 nM)	133
CCGGGACCCCGCCCCCGATCCCCGCCTACCGGGGCC (protein concentration 10 nM)	209
TCTGAATGCTAAGCTCATCGAAGACGCCCAGCACTT (protein concentration 10 nM)	123
TTAACCTCTAGAAAAAGTAAATATTCAGCAATAGGA (protein concentration 10 nM)	103
TACTGGGGAGTGAAAAGGACACATCTATCCTTATAT (protein concentration 10 nM)	103
CTTAGTTCAGTGTAAGGGGCCTGGTTGTTGGATTTT (protein concentration 10 nM)	119
AGCAGAGTGTGATGAATGGATTCATATACGGTCTGA (protein concentration 10 nM)	103
ATACATACCTTTCACCCTCCATTGTGTGAGGCCCAG (protein concentration 10 nM)	114
CTTGACAGAGGTATGTGCTAGGATTGAATATGTGGG (protein concentration 10 nM)	131
GAAATCCAGGAGAAAAATGCAGGACAGTCAGAGTAA (protein concentration 10 nM)	106
TTTTTAAATTCGGTTTTGTGTTTTATCTTCAATTTC (protein concentration 10 nM)	105
GTTGGGCCCCCTGGGCCTTGTTCTCGGGATCCAGGG (protein concentration 10 nM)	111
GTCCCCTCAAGGACCCCCAGTGCAGGTGAAAAACTG (protein concentration 10 nM)	174

Sequence	TF binding intensity
ACACATCAAAATGTCTGTGGTTTTTATGAAAAATAG (protein concentration 1 nM)	510
ACGACTCTTCCCAAGCAGCGGGAGGATCTAGGCCCA (protein concentration 10 nM)	102
CATTAGATTCTCATAAGGAGCATAACCTAGATCCCT (protein concentration 10 nM)	104
CCCCAGTAGAAGCCACCCAGCCTTTTGTTTGTTTTC (protein concentration 10 nM)	133
GAGGGTCCCGGCTCTGCCGCAGGCGGGCGGGGCAGA (protein concentration 1 nM)	339
GCTATCTATTTTAATTAGCTAAGATTGCTATTAATA (protein concentration 10 nM)	106
CTTTCTAAAGAGAAAAGCTCCTTTGTACCACGTGTC (protein concentration 10 nM)	103
CCGACACTCCATGAGTTAGTTCAGTCCTCTGACACC (protein concentration 10 nM)	150
AGAAGCTTGGCTTGGTCTGCGCCTCCTCCCGTGCCT (protein concentration 10 nM)	101
ACTGCGCGCAGGGCCTGCAGCGGCAGCTGGACTGGG (protein concentration 10 nM)	120
TATTTTCCAAAAGTGGCCACAACAACATCTGCCAAC (protein concentration 1 nM)	442
CCACCGAGTGTTCTCGTTGCTCCACCGTAGCATCAG (protein concentration 10 nM)	124
GTATTTTGGGCGATAACACTTTCTCTACTTCTAAAA (protein concentration 10 nM)	116
GACATTTCGAGTAAGTGCGGTATACCAGTTAAAAAT (protein concentration 1 nM)	479
AATCCAATGGGGTTTCTGTGTAATTAATAACATCTA (protein concentration 10 nM)	120
AACGTCTACATTTGCTATTGTAAAACTTTTCAAGGC (protein concentration 10 nM)	125
AACTGTGACGTTACATTGCAAGGGCATGAATACAGG (protein concentration 10 nM)	131
GTGTGTGAGCGTGTACCCACAATGTGTAACTTAATT (protein concentration 1 nM)	484
AGGCATAACAGAAAAACCTCAACTTAAATAGTGCTG (protein concentration 1 nM)	626
CAAGATCTCTAACCACACTCGTCTGTGGCACTTCTT (protein concentration 10 nM)	118
